Screens from PubChem.
GIRK2 activator – GIRK2 channel activators by thallium flux | P48051 | HEK293 GIRK2/NPY4 cells, thallium flux fluorescence | activation (% efficacy), % for hits at 37.5 µM | 34,000 tested, under 10 active;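 active means primary screen hit, no activity in plain HEK293 cells, and in GIRK2-only cells above 5% efficacy rising with concentration; inactive means the rest, including fluorescent compounds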;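 further: efficacy is normalized control-subtracted fluorescence 15 s after thallium addition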
AMPAR-TARP mod – GluA2-stargazin AMPA receptor complex modulation; O88602+P19491; HEK293 GluA2+stargazin, membrane potential dye (FDSS), glutamate EC50; hits were called plate by plate, in both directions; 3.5% of 40,000 active; calls only at 30 µM; AID 1259245;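 active means any of four per-well response measures lying three or more SD from its plate-wide compound average, in either direction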
Large screens that a line does not name were inactive. Shown is part of a subset that was picked to be rich in hits.

Cc1onc(-c2ccccc2Cl)c1C(=O)N1CCC(c2ccsc2)CC1	AMPAR-TARP mod active
O=C(c1ccc(Cl)c(S(=O)(=O)N2CCOCC2)c1)N1CCc2ccccc21	AMPAR-TARP mod active (no result: GIRK2 activator)
NC(=O)C1CCN(C(=O)c2csc(Nc3ccccc3)n2)CC1	none (no result: AMPAR-TARP mod)
Cc1nnc(NC(=O)c2ccc(S(=O)(=O)Nc3ccc(OC(F)(F)F)cc3)o2)s1	none
Cc1c(C)n2c3c(=O)n(C)c(=O)n(C)c3nc2n1CC(O)CO (centres undefined)	AMPAR-TARP mod active
CC1=C(C(=O)Nc2cccc(C(F)(F)F)c2)C(c2ccc(C)cc2)C2=C(CCCC2=O)N1 (centres undefined)	AMPAR-TARP mod active (no result: GIRK2 activator)
COc1ccc(NC(=O)CSc2ccc(NC(C)=O)nn2)c(OC)c1	none (no result: AMPAR-TARP mod)
O=S(=O)(c1ccc(Oc2ccccc2Cl)cc1)N1CCCCC1	none (no result: GIRK2 activator)
COc1cccc2sc(NC(=O)c3cc(C)n(C)n3)nc12	AMPAR-TARP mod active
CCCNC(=O)Cn1nc2c(c1NC(=O)C1(c3ccc(Cl)cc3)CCCC1)CSC2	none
COC(=O)/C=C1\S/C(=N\Nc2nc(C)cc(C)n2)N(c2ccccc2)C1=O	AMPAR-TARP mod active (no result: GIRK2 activator)
COc1ccc(S(=O)(=O)CCCC(=O)Nc2nc3ccc([N+](=O)[O-])cc3s2)cc1	AMPAR-TARP mod active
CC(C)NC(=O)c1ccc(Cn2c(SCC#N)nc3ccccc3c2=O)cc1	none
CCN1CCc2c(sc(NC(=O)c3ccc(OC)c(OC)c3)c2-c2nc3ccccc3s2)C1	AMPAR-TARP mod active (no result: GIRK2 activator)
O=C(Nc1nc2ccccc2s1)C(=O)N1CCN(c2cccc(Cl)c2)CC1	none (no result: GIRK2 activator)
COc1ccccc1/C=C(\C#N)C(N)=C(C#N)C#N	AMPAR-TARP mod active
Cc1ccsc1C(O)CNC(=O)C1c2ccccc2Oc2ccccc21 (centres undefined)	AMPAR-TARP mod active
Cc1ccccc1OCC(=O)Nc1ccc(N2CCN(C(=O)c3ccccc3C)CC2)cc1	none (no result: GIRK2 activator)
COc1cn(CC(=O)Nc2ccccc2)c(CSc2nnnn2C)cc1=O	none
CN1CCN(n2c3c(c(SCC(=O)Nc4cccc5ccccc45)nc2=O)CCC3)CC1	none
O=C(Nc1ccon1)C1CN(C(=O)c2cccs2)C1	none
N#Cc1ccsc1NC(=O)CCCS(=O)(=O)c1ccccc1	AMPAR-TARP mod active
CN(C)S(=O)(=O)c1ccc(C(=O)Nc2ccccn2)o1	none
N#Cc1ccc(C(=O)N(CCN2CCOCC2)c2nc3c(F)cc(F)cc3s2)cc1	none (no result: GIRK2 activator)
CC(=O)OC(Cn1nc(C)cc1C)Cn1c2ccccc2c2ccccc21 (centres undefined)	none
O=C1CC(c2nc3ccccc3n2CCOc2ccc(Cl)cc2)CN1Cc1ccc(F)cc1 (centres undefined)	none (no result: AMPAR-TARP mod)
CC(=O)OCCN1C(=O)c2cccc3c(N4CCCCC4)ccc(c23)C1=O	AMPAR-TARP mod active (no result: GIRK2 activator)
COc1ccccc1CNC(=O)C(=O)NCCC1CCCCN1S(=O)(=O)c1ccccc1 (centres undefined)	AMPAR-TARP mod active (no result: GIRK2 activator)
COC(=O)C1=C(CS(=O)(=O)c2cc(Cl)ccc2OC)NC(=O)NC1c1ccccc1 (centres undefined)	AMPAR-TARP mod active
O=S(=O)(NCCCN1CCOC(c2ccccc2)C1)c1ccc(F)cc1 (centres undefined)	none (no result: AMPAR-TARP mod)
CSc1ccccc1C(=O)NCC(O)(c1ccccc1)C(F)(F)F (centres undefined)	none
Cn1nccc1-c1nnc(NC(=O)c2ccc(S(=O)(=O)N3CCCc4ccccc43)cc2)o1	none
CCOC(=O)c1nc(NC(=O)Nc2ccc3c(c2)OCO3)sc1Cl	none
CC1=NN(c2ccccc2)C(=O)C1C(=O)c1ccc(C)c(C)c1 (centres undefined)	AMPAR-TARP mod active
O=S(=O)(NCC1(O)CCOc2ccccc21)c1cccc(C(F)(F)F)c1 (centres undefined)	none (no result: AMPAR-TARP mod)
CCOc1cc(S(=O)(=O)N2CCN(CCO)CC2)c(OCC)cc1C	none
O=S(=O)(c1cccnc1)N1CCC(Cn2cnc3ccccc32)CC1	none
COc1ccc(OC)c2sc(N(CCN3CCOCC3)C(=O)CCc3ccccc3)nc12	none (no result: GIRK2 activator)
Cc1cc(C)nc(Nc2nc(N)c3ccccc3n2)n1	AMPAR-TARP mod active (no result: GIRK2 activator)
Cc1ccsc1C(O)CNC(=O)C1COc2ccccc2O1 (centres undefined)	none
COc1ccc(C(CNC(=O)c2ccccc2Br)N2CCOCC2)cc1 (centres undefined)	AMPAR-TARP mod active
NC(=O)C1CCN(C(=O)c2ccc(Oc3ncccn3)cc2)CC1	none
CCS(=O)(=O)N1CCCc2cc(NC(=O)NCc3ccccc3)ccc21	none
O=C(N1CCC(c2nnc(-c3ccc(F)cc3)o2)CC1)C1(c2cccs2)CCCC1	AMPAR-TARP mod active
COc1ccc(S(=O)(=O)N2CCN=C2SCc2ccccc2F)cc1	AMPAR-TARP mod active (no result: GIRK2 activator)
NC(=O)CSc1nc(-c2ccccc2)c(NC(=O)c2ccccc2Cl)s1	none
COc1ccc(S(=O)(=O)CCCC(=O)Nc2nc(-c3cccc([N+](=O)[O-])c3)cs2)cc1	none
CCc1ccccc1OCC(=O)Nc1cc(C)c(Cl)cc1OC	none
CCC(=O)Nn1cnc2c(cnn2C(C)(C)C)c1=O	none (no result: GIRK2 activator)
COc1ccc(NS(=O)(=O)c2cccc(C)c2)cc1N1CCCC1=O	none
COc1ccc(NC(=O)CSc2nccn(-c3ccc(F)cc3)c2=O)cc1Cl	none
COC(=O)/C=C1\S/C(=N/Nc2nc(C)cc(C)n2)N(c2ccccc2)C1=O	none (no result: AMPAR-TARP mod)
O=C(Nc1nc2ccc(Cl)cc2s1)c1cc(=O)c(OCc2ccc(F)cc2)co1	none
O=C(CSc1nnc(CCn2ccc(=O)[nH]c2=O)o1)Nc1ccc(Cl)cc1	none
COc1cc(C(=O)Nc2ccc(C)cc2C)cc(OC)c1OC	none (no result: GIRK2 activator)
O=C(NCC(F)(F)F)c1ccc(N2CCC(Cc3ccccc3)CC2)nn1	AMPAR-TARP mod active
CCCC(CCC)C(=O)N1CCN(c2nccn2CC)CC1	AMPAR-TARP mod active
CSc1nn(CC(=O)Nc2ccc(Br)cc2)c(N)c1S(=O)(=O)c1ccc(C)cc1	none
COCCNC(=O)Cn1nc2c(c1NC(=O)C1(c3ccc(Cl)cc3)CCCC1)CSC2	AMPAR-TARP mod active
COC(=O)c1ccc(C(=O)Nc2nnc(-c3cc(C)n(C)n3)o2)cc1	none
O=C(O)CCN1CCN(Cc2ccc(Cl)cc2)CC1	AMPAR-TARP mod active
CC(=O)Nc1ccc(S(=O)(=O)NCCCN2CCOC(c3ccccc3)C2)c(C)c1 (centres undefined)	none (no result: AMPAR-TARP mod)
CCc1ccc(OCCOCC(O)CN2CCN(c3ccccc3F)CC2)cc1 (centres undefined)	none (no result: GIRK2 activator)
O=C(Nc1ccc2c(c1)CN(C(=O)C1CC1)CC2)c1cc(-c2ccccc2)on1	none
O=C(CN1C(=O)c2ccccc2C1=O)NCc1cccc(Oc2ccc(F)cc2)c1	none
Cc1ccc(C)c(CN2C(=O)N(c3cc(C)ccc3C)C3CS(=O)(=O)CC32)c1 (centres undefined)	AMPAR-TARP mod active (no result: GIRK2 activator)
COc1ccccc1CCNC(=O)CC1CCCCN1S(=O)(=O)c1ccc(Cl)cc1 (centres undefined)	AMPAR-TARP mod active (no result: GIRK2 activator)
COc1nn(C)cc1C(=O)NCC(=O)Nc1ccc(C#N)cc1	none
CC1(C)N=C(SCC(=O)Nc2ccc(F)cc2F)C(c2ccccc2)=N1	none
OC(COc1ccc2cc(Br)ccc2c1)CN1CCN(c2ccccn2)CC1 (centres undefined)	AMPAR-TARP mod active (no result: GIRK2 activator)
CCOc1ccc(-c2cc(=O)n(CC(=O)N3c4ccccc4CC3C)cn2)cc1 (centres undefined)	none (no result: AMPAR-TARP mod)
O=C(NCc1ccccc1)C(=O)c1cn(CC(=O)N2CCOCC2)c2ccccc12	none (no result: GIRK2 activator)
COc1ccc(CNC(=O)C(=O)Nc2ccc(NC(C)=O)cc2)cc1	none
CN(Cc1ccccc1)C(=O)c1ccc(Cn2c(=O)[nH]c3ccccc3c2=O)cc1	none
COc1ccc(CCNc2cc(C)nc3c(-c4ccccc4OC)c(C)nn23)cc1OC	none
